PubChem BioAssay (NCI)
Where “and” joins values, the source holds several entries; their conditions need not be identical. Equal values may be shown once. About 83,000 compounds went through this panel and 20% of them were active in at least one assay; those are over-represented in the sample as a whole.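 In brief: 96-well plates, 48 h treatment, single concentration, percent growth endpoint.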 Calls of active or inactive are those of the source. How the source made its calls: active means growth percent below 10; inactive means the rest.

Test system: HL-60(TB) leukemia
Experiment: NCI-60 one-dose screen, 48 h (100 = growth as untreated, 0 = no growth, -100 = all killed)
Settings: 10 µM unless noted

Row | Compound | growth
1 | CC(C(=O)O)n1cc(C#N)c(=O)[nH]c1=O (stereo unspecified) | 104% (inactive) and 90.4% (inactive)
2 | C=C1C(=O)O[C@H]2[C@H]1CC/C(COC(=O)CSCCSCC(=O)OC/C1=C/CC[C@@]3(C)O[C@H]3[C@H]3OC(=O)C(=C)[C@@H]3CC1)=C\CC[C@@]1(C)O[C@@H]21 | -58.8% (active)
3 | COc1ccc(C2C(C#N)=C(N)Oc3n[nH]c(-c4cccs4)c32)cc1I (stereo unspecified) | 54.2% (inactive)
4 | Cc1ccc(CNc2ccc(Cl)cc2NCc2ccc(C)c(O)c2)cc1O | 8.41% (active)
5 | COc1cccc2cc(-c3nc(C4CCC(C(=O)O)CC4)n4ncnc(N)c34)[nH]c12 (stereo unspecified) | 33.3% (inactive)
6 | CC(=O)c1cc2c(N)c(C(=O)Nc3cncc4ccccc34)sc2nc1C | 91.6% (inactive)
7 | COc1ccc(-c2c(-c3nc4ccc(N5CCOCC5)cc4[nH]3)[nH]c(C)c2C(C)=O)cc1 | 4.22% (active)
8 | NC(CSSCC(N)C(=O)O)C(=O)O (stereo unspecified) | -12.8% (active)
9 | COc1ccccc1-c1c(-c2ccc(Cl)cc2)c2cc3c(cc2[nH]c1=O)OCCO3 | 18.3% (inactive)
10 | COc1ccc(-c2csc(NC(=O)CSc3nc(-c4ccccc4)cc(=O)[nH]3)n2)cc1 | 52.4% (inactive)
11 | CCOC(=O)c1c(C)[nH]c(C)c1C=O | 71.4% (inactive)
12 | CCCCCCCCCCCCCCNC(=O)Nc1ccc(Cl)c(Cl)c1 | 79.1% (inactive)
13 | CCN(CCNS(C)(=O)=O)c1ccc(N)c(C)c1 | 11.5% (inactive) and 77.3% (inactive)
14 | COc1ccc(Sc2ccc3[nH]c(=O)nc(N)c3c2)cc1 | 94.9% (inactive)
15 | CC1(C)S(=O)(=O)OCCOS1(=O)=O | 95.6% (inactive)
16 | NC(=O)Cc1nc(O)cc(=O)[nH]1 | 87.4% (inactive)
17 | COc1cc2c(cc1OC)C(Cc1cc(OC)c(OC)cc1[N+](=O)[O-])=NCC2 | 63.1% (inactive)
18 | CC(C)(C)n1cc(-c2ccnc(NCCCNS(=O)(=O)c3ccc(Cl)cc3)c2)c(-c2cccc(F)c2)n1 | 85.8% (inactive)
19 | COc1ccc(-c2cc(=O)c3c(O)cc(O)cc3o2)cc1 | 73.4% (inactive) and 103% (inactive)
20 | CCN(CC)CCNC(=O)n1cc(-c2ccncc2)c(-c2cc(Cl)cc(OC)c2)n1 | 78% (inactive)
21 | COc1cc2nc(N3CCC[C@@H](NC(=O)C4COc5ccccc5O4)C3)nc(N)c2cc1OC (stereo partly specified) | 105% (inactive) and 102% (inactive)
22 | Cc1ccccc1Cn1cnc2ccc(-c3cc(NC(=O)c4ccc(NC5CCN(C)CC5)cc4)n[nH]3)cc21 | 79.4% (inactive)
23 | COCCOc1cnc2ccn([C@H](C)c3nnc4c(F)cc(-c5cnn(C)c5)cn34)c(=O)c2c1 | 136% (inactive)
24 | O=C(NCCCCNC(=O)OCc1ccc2c(Cl)cc(Cl)c(O)c2n1)OCc1ccc2c(Cl)cc(Cl)c(O)c2n1 | -49.2% (active)
25 | N#C/C(=C\c1ccc([N+](=O)[O-])s1)c1nc2cc(Cl)ccc2s1 | 44.8% (inactive)
26 | NS(=O)(=O)OCC1OC(n2cnc3cncnc32)C(O)C1O (stereo unspecified) | 37.8% [0.1 µM] (inactive) and 27.5% [0.1 µM] (inactive)
